# Assay outcomes (PubChem)
# This is a sample that favours compounds with a hit; in the whole collection about 2.4% have one here.
# D2 ag-1: agonists of human D2 dopamine receptor; P14416; HEK293 T-REx D2 cells, calcium flux agonist mode; activation, % at 2 µM; 340,000 tested, 0.53% active; AID 485358;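 active = activation over 3 SD above normal in the single-dose calcium agonist read, cut at about 30% in these data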; also: 0% is about no effect
# Target sequence (P14416 whole entry, looked up): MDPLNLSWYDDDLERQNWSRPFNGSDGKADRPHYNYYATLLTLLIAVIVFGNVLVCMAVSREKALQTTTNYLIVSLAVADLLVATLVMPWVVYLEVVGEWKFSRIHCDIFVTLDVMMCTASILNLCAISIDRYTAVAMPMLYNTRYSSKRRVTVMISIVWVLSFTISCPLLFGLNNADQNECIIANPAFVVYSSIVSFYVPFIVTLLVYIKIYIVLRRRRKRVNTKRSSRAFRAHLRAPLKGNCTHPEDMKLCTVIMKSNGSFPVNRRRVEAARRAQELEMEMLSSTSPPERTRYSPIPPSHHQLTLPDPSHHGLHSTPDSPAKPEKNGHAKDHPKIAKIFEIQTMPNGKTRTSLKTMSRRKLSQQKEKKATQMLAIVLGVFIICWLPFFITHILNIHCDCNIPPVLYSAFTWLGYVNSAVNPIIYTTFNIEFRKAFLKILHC
#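 Tetracycline-induced HEK293 T-REx cells with force-coupled D2 receptor, plated overnight at 30 C, loaded with no-wash calcium dye. After a 10 s baseline, compound was pin-added and calcium flux read kinetically for 180 s; calcium rises flagged agonists.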
# D2 ag-2: agonists of human D2 dopamine receptor (beta-arrestin); DiscoveRx PathHunter D2 beta-arrestin, luminescence, 90 min; 100% = 57 uM dopamine signal; P14416; AID 624465; 360,000 tested, 0.084% active; activation, % (no concentration beside the values); in the data active = activation above about 40%; inconclusive = between about 15% and that limit
#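 Agonist mode: compounds alone added to overnight-plated D2 PathHunter cells for 90 min at 37 C, with 57 uM final dopamine (EC100) defining full response. Beta-arrestin recruitment detected by chemiluminescent reagent, read after 1 h at ambient temperature.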
# D2 antag: D2 dopamine receptor (human) antagonism. HEK293 TREx D2 cells, calcium flux, dopamine EC80. inhibition, % at 10 µM. 340,000 tested, 2% active. AID 485344; in the data active = inhibition above about 30%; inactive = below that, where a call was filed; also: 0% is about no effect
#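 Inhibition of EC80 dopamine-driven calcium flux, recorded kinetically, defines activity here; cells are a tetracycline-induced HEK293 T-REx line expressing force-coupled D2.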
# D2 PAM-1: human D2 receptor positive allosteric modulation | P14416 | DiscoveRx D2 beta-arrestin cells, luminescence, 90 min; 100% = 57 uM dopamine signal | potentiation, % (test concentration not listed) | 360,000 tested, 0.23% active; in the data active = potentiation above about 50%; inconclusive = mostly about 30% to 49%
#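 PathHunter beta-arrestin assay in DiscoveRx D2 cells. Compounds were added with an EC20 of dopamine (50 nM final) for 90 min at 37 deg C. Luminescence was read 1 h after detection reagent, with 57 uM dopamine as the EC100 control.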
# D2 PAM-2: positive allosteric modulators of human D2 dopamine receptor; P14416; HEK293 T-REx D2, calcium flux, EC20 dopamine potentiation; potentiation, % at 10 µM; 340,000 tested, 0.34% active; AID 485347;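 active = potentiation over 3 SD above the plate norm, cut at about 30% in these data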; also: 0% is about no effect
#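 Potentiation of an EC20 dopamine calcium response measured kinetically over 180 s, after a preceding 180 s compound-only read flagging agonists. Cells: inducible Hek293 Trex D2 line, 4000/well, cultured overnight at 30 C before dye loading.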
# An asterisk follows results filed as active; ? = inconclusive; . = no result given.
SMILES,D2 ag-1,D2 ag-2,D2 antag,D2 PAM-1,D2 PAM-2
Cc1ccc(-c2nnc(NC(=O)Cc3ccc(F)cc3)o2)c(C)c1,-1,-4,67*,-21,-27
Cc1noc(/C=C/NCc2cccnc2)c1S(=O)(=O)N(C)CC(=O)N1CCc2ccccc21,-1,-3,57*,-6,-8
Cc1ccc(C(=O)NCCN2CCCC2)cc1,0,-3,8,-17,-31
Cc1ccc(OCCCCN2CCc3ccccc3C2)cc1,0,8,73*,-26,-12
COc1ccc(OC)c(NC(=O)COCc2cc(-c3ccc(F)cc3)on2)c1,.,.,.,.,3
Cc1ccc(NC(=O)COC(=O)/C=C/c2cccc(Cl)c2)cc1S(=O)(=O)N1CCOCC1,-1,2,-13,-3,9
Cc1nn(-c2ccccc2)c(C)c1NC(=O)COC(=O)[C@@H](NC(=O)c1ccccc1)C(C)C,-1,-2,36*,6,-5
Cc1ccc(NC(=O)c2ccc([N+](=O)[O-])o2)c(C)c1,0,?,33*,5,-5
CSc1cccc(NC(=O)c2ccc3c(c2)CCCN3S(C)(=O)=O)c1,-1,.,.,.,-6
COc1ccc(Cl)cc1NC(=O)CN1C(=O)CSc2ccc(S(=O)(=O)N3CCCC3)cc21,0,.,.,.,-6
CCN1C(=O)c2ccccc2S(=O)c2ccc(C(=O)NCc3ccc(OC)cc3)cc21 (configuration not stated),-1,0,81*,-3,-22
O=C(Nc1ccccc1)c1ccc2snnc2c1,-1,-5,-4,-2,-4
O=C(Nc1nnc(S(=O)(=O)N2CCCCCC2)s1)c1ccccc1Cl,2,2,.,-6,4
O=C(CCN1C(=O)c2ccccc2Sc2ncccc21)Nc1ccc(F)cc1,.,.,.,.,3
Cc1ccc(CNC(=O)C(=O)Nc2c3c(nn2-c2ccc(F)cc2)CSC3)cc1,2,.,.,.,15
Cc1cc(NC(=O)C(C)SCC(=O)OC(C)C(=O)Nc2ccccc2C)no1 (configuration not stated),1,-3,14,-1,-13
O=C1C(Nc2cccc(O)c2)=C(N2CCCCC2)C(=O)c2ccccc21,0,4,-5,65*,4
COc1ccccc1-c1ccc(/C=C2/C=C(CC(C)C)OC2=O)o1,3,-4,33*,-9,8
CS(=O)(=O)NC1CCN(Cc2ccccc2)CC1,0,-1,29,-9,-6
O=C(CSc1ncccc1C(=O)Oc1ccccc1Cl)Nc1ccccc1Cl,0,.,.,.,2
CCOC(=O)c1cc2n(c1/N=C/N(C)C)-c1ccccc1C2=O,36*,-4,15,-4,4
CC(C)NC(=O)c1ccc(C2SCC(=O)N2Cc2ccccc2)cc1 (configuration not stated),0,2,50*,0,8
c1ccc(CN2CCC(Nc3nc(-c4cccnc4)nc4ccccc34)CC2)cc1,0,-5,49*,-47,-22
Cc1ccc2c(CC(=O)Nc3cc(C(F)(F)F)ccc3Cl)coc2c1C,1,.,.,.,-5
COc1ccc(C2C(=O)N(C3CCC(C)CC3)CC(=O)N2C2CCCCC2)cc1OC (configuration not stated),1,.,.,.,1
SMILES,D2 ag-1,D2 ag-2,D2 antag,D2 PAM-1,D2 PAM-2
C=C(C)CSc1nc2c(c(=O)[nH]c(=O)n2C)n1CCC(C)C,-1,-2,-4,-3,34*
CCc1cccc(NC(=O)CSc2n[nH]c(-c3ccccc3Cl)n2)c1,0,.,.,.,-10
CCN(CC)c1ccc(NC2=C(Cl)C(=O)c3ccccc3C2=O)cc1,0,10,13,60*,1
COc1cccc(C(=O)NNC(=O)CCN2CCN(c3ccccc3)CC2)c1,.,11,.,-12,.
O=c1cc(CSc2nnc(COc3ccccc3)n2-c2ccccc2)c2ccccc2[nH]1,-1,0,3,-12,-1
O=C(c1ccc2c(c1)OCO2)N1CCC2(CC1)Oc1ccc(Cl)cc1C(=O)C21CC(c2ccccc2)=NO1 (configuration not stated),1,-2,42*,-11,7
N/C(=N\OC(=O)c1ccccc1Br)c1cccc([N+](=O)[O-])c1,-1,?,-7,?,8
COc1ccc(-n2c(SCC(=O)Nc3cc(C)on3)nc3c(c2=O)SCC3)cc1,-1,-2,7,-3,-7
O=[N+]([O-])c1ccccc1OCCCN1CCc2ccccc2C1,0,5,75*,-26,-9
CCn1c(COc2ccccc2C)nnc1SCC(=O)NCc1ccccc1,0,-3,-5,-22,1
CC1(CC(=O)N/N=C/c2ccc(OCc3ccc(Cl)cc3Cl)cc2)OCCCO1,0,3,15,1,-5
Cc1ccc2c(c1)C(c1ccc(F)cc1)N(C(=O)c1ccc(OC(C)C)cc1)CC(=O)N2 (configuration not stated),0,.,.,.,-3
COc1ccccc1CNC(=O)c1ccc(Cn2c(SCc3ccccc3)nc3cccnc32)cc1,0,.,.,.,1
CS(=O)(=O)N1CCc2cc(C(=O)Nc3cccc(F)c3)ccc21,.,.,.,.,5
CC(CCc1ccccc1)N1CCN(Cc2ccccc2)CC1 (configuration not stated),0,-1,61*,-41,-16
COc1ccccc1NS(=O)(=O)c1cccc(C(=O)NC2CCN(Cc3ccccc3)CC2)c1,1,-3,101*,-15,-24
COc1ccc(OC)c(NC(=O)Nc2cccc(OCc3cc(=O)n4cc(C)ccc4n3)c2)c1,-1,.,.,.,-7
C[C@H](NC(=O)OCc1ccccc1)c1nnc([C@H](Cc2ccccc2)NC(=O)OC(C)(C)C)o1,1,0,31*,-5,8
CCn1nc(CC(=O)Nc2ccc(-n3cnnn3)c(OC)c2)c2ccccc2c1=O,1,1,35*,-23,1
O=[N+]([O-])c1nn(-c2ccc3c(c2)OCCO3)n(O)c1=NCc1ccc(F)cc1Cl,0,2,6,7,2
OC1CCN(C(=S)NCCc2ccccc2)CC1,0,0,2,-4,0
CC1CCCCN1C(=O)c1cccc(NC(=O)c2ccccc2)c1 (configuration not stated),-1,-4,37*,-9,-2
C/C(CC(=O)Nc1ccc2c(c1)OCCO2)=N\NC(=O)COc1ccccc1C,0,-1,-20,-8,-8
CN1CCN(CCCCOc2ccc(F)cc2)CC1,0,-2,-8,-10,9
CC(C)(C)CC(=O)Nc1nnc(SCC(=O)N2CCCCC2)s1,0,-3,-7,2,32*
COC(=O)c1ccc(-n2c(/C=C\c3cccc(Br)c3)nc3ccccc3c2=O)cc1,0,.,.,.,2
C=CCn1c(=NC(=O)c2ccccc2[N+](=O)[O-])sc2cc(S(C)(=O)=O)ccc21,-1,?,3,71*,13
